# High-throughput results (PubChem BioAssay)
# TLR9-MyD88 block: inhibitors of TLR9-MyD88 association in cells, primary screen, cell-based, CHO, BLA complementation, fluorescence; inhibition, % at 4.98 µM; Toll-like receptor 9 (Homo sapiens) + Myeloid differentiation primary response protein …; AID 504734, 2011; CCF4 FRET ratio; 340,000 tested, 0.21% active;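 active means inhibition above the mean over all tested compounds plus 3 SD, cut at about 21% in these data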;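 further: 0% = DMSO only wells and 100% = clavulanate BLA inhibitor control wells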
# GC-A act: GC-A stimulated cGMP production enhancers – HEK293 GC-A cells, cGMP TR-FRET, EC30 ANP, primary screen; 0% at EC30 ANP, 100% saturating ANP; activation, % at 10 µM; 370,000 tested, 0.14% active; Atrial natriuretic peptide receptor 1 (Homo sapiens), P16066; in the data active means activation above about 40%
# Target sequence (P16066 whole entry, looked up): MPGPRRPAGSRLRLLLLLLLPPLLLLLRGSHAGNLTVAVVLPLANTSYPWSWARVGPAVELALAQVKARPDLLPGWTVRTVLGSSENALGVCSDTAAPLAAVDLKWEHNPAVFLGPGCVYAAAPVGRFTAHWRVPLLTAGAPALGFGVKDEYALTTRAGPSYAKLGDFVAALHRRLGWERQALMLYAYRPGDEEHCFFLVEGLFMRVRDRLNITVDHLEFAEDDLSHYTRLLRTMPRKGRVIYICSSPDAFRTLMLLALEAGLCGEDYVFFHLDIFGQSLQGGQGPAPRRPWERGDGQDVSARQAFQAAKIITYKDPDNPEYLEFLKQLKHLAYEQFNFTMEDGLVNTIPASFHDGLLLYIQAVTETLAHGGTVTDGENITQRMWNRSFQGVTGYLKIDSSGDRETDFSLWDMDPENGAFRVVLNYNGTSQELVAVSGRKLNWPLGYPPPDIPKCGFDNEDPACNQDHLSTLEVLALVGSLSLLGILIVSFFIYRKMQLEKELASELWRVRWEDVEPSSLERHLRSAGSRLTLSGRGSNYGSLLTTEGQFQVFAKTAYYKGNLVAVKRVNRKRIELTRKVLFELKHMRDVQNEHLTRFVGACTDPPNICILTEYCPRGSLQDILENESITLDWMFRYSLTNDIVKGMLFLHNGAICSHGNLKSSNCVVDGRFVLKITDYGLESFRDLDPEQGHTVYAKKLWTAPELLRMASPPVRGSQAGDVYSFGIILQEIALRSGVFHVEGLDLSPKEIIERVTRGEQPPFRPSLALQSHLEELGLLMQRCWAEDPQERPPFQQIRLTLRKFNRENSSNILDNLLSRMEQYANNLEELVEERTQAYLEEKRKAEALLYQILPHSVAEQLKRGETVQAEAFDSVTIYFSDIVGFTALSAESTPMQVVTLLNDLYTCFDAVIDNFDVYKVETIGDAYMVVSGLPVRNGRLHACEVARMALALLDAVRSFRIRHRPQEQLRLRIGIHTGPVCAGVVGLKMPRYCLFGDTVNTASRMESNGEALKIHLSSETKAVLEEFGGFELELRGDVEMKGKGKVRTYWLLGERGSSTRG
# NOD2-RIPK2 inh: NOD2-RIPK2 binding disruptors in cells, primary screen, fluorescence, CHO cells, BLA complementation. AID 624267, 2012. Receptor-interacting serine/threonine-protein kinase 2 (Homo sapiens), O43353. 360,000 tested, 0.38% active. inhibition, % at 4.98 µM. CCF4 ratio; in the data active means inhibition above about 21%;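 further: 0% = vehicle only and 100% = reference blocker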
# GC-B act: human GC-B receptor activators, primary screen, HEK293 GC-B cells, cGMP TR-FRET, EC30 CNP; Atrial natriuretic peptide receptor 2 (Homo sapiens), P20594; 0% at EC30 CNP, 100% saturating CNP; activation, % at 10 µM; 370,000 tested, 0.11% active; AID 1920062, 2024;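 active means activation at 10 µM reaching about 35% in either raw or pattern-adjusted values, limit read from the data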
# TLR4 MyD88 comp: inhibitors of TLR4-MyD88 association in cells, primary screen, cell-based, HeLa CL3-4, BLA complementation, FRET ratio; HeLa CL3-4 TLR4/MyD88 BLA complementation; inhibition, % at 8.4 µM; 200,000 tested, 0.18% active; in the data active means inhibition above about 25%;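 further: 0% = vehicle and 100% = reference inhibitor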
# Neddyl block: inhibitors of cullin neddylation, primary screen, biochemical, TR-FRET, uHTS, NAE and Ubc12. inhibition, % at 25 µM. 360,000 tested, 0.58% active. NEDD8-conjugating enzyme Ubc12 (Homo sapiens) + NEDD8-activating enzyme E1 regulatory …; in the data active means inhibition above about 36%
# * marks the source's active call; other numbers are inactive results; / = not tested or not shown. Shown are actives, neighbours in structure and some others; about 1.2% of the full set was active somewhere.
SMILES,TLR9-MyD88 block,GC-A act,NOD2-RIPK2 inh,GC-B act,TLR4 MyD88 comp,Neddyl block
COc1ccc(OC)c(/C=C2\S/C(=N/NC(=O)c3ccc4ccccc4c3)NC2=O)c1,-10,-4,-4,-9,0,48*
NC(=S)N/N=C1\CC(c2ccc3c(c2)OCCO3)Oc2ccc(F)cc21 (configuration not stated),-10,32,0,42*,/,-4
CN(C)CCNC(=O)c1ccc(COc2ccc(Cl)cc2Cl)cc1,0,47*,13,-9,-5,-6
CC1=C(C)/C(=N\OS(=O)(=O)c2ccccc2)C=CC1=O,19,/,76*,/,-9,27
Cc1ccc2ccc(C(Nc3cccc(C(F)(F)F)c3)c3cccnc3)c(O)c2n1 (configuration not stated),5,-2,10,0,1,48*
Cc1csc(-c2nc3ccccc3n2C(C(=O)NC(C)(C)C)c2cc3ccccc3o2)c1 (configuration not stated),/,-1,-1,-3,/,7
COc1cccc(-n2nc(C#N)c(Cl)cc2=O)c1,17,10,70*,9,6,-5
Nc1nc2c(ncn2[C@@H]2O[C@H](C(=O)NCCCN3CCCC3=O)[C@@H](O)[C@H]2O)c(=O)[nH]1,/,49*,/,45*,/,/
CCCCNc1cccc2c1S(=O)(=O)N[C@@H](Cc1ccccc1)CO2,/,-3,/,-5,/,/
O=C(CSc1nnc(-c2ccccc2)n1-c1ccc(Cl)cc1)c1ccccc1Br,/,-21,/,-16,/,/
COCCSc1ncccc1-c1nc2ccccc2[nH]1,/,2,/,-3,/,/
Nc1c(C(=O)NCc2ccccc2)sc2nc(N3CCOCC3)c3c(c12)CCCC3,7,43*,-2,36*,2,-88
COc1ccc(/C=C/C(=O)NCc2cccnc2)cc1,-4,5,-1,1,-4,-6
COc1cc(/C=N/NC(=O)c2ccc(CN3C(=O)c4cccc5cccc3c45)cc2)cc(OC)c1O,-3,1,-16,-6,/,44*
O=C1c2ccccc2-c2n[nH]c3cccc1c23,9,10,5,-4,/,42*
COc1ccc(/C=C2\CCCC3C2=NN(C(=O)CSc2ncn[nH]2)C3c2ccc(OC)cc2)cc1 (configuration not stated),-10,-5,-5,-6,9,44*
COc1cc(F)c(S(=O)(=O)N2CCCN(S(=O)(=O)c3cccc(N)c3)CC2)c(F)c1,/,2,/,-2,/,/
COc1cccc(C2C=C(c3cccs3)Nc3ncnn32)c1OC (configuration not stated),45*,/,48*,/,3,/
COC(=O)[C@]12C[C@H](CC(=O)NCCC(C)C)C(=O)N(Cc3ccccc3)C1=C[C@H](COCc1ccccc1)O[C@@H]2C,/,1,/,-2,/,/
COc1ccc(C(=O)CCS(=O)(=O)c2ccc(F)cc2)cc1OC,-3,-1,5,0,/,10
CC(=NNC(=O)CSc1nnc(-c2ccccc2)n1-c1ccccc1)c1ccc2ccccc2c1,/,-15,/,-15,/,/
COc1ccc(-n2ncc3c(N4CCCCC4)ncnc32)cc1,-8,/,-10,/,5,38*
N=c1c(C(=O)NCc2ccc(F)cc2)cc2c(=O)n3ccccc3nc2n1Cc1ccco1,4,20,3,8,13,52*
O=S(=O)(O)c1cc(O)c2cc(Nc3ccccc3)ccc2c1,-6,-6,-1,-2,/,44*
O=c1[nH]cc(N=Cc2cc(Cl)cc(Cl)c2O)c(=O)[nH]1,9,1,1,6,/,42*
SMILES,TLR9-MyD88 block,GC-A act,NOD2-RIPK2 inh,GC-B act,TLR4 MyD88 comp,Neddyl block
C[C@H]1COc2cc(Br)ccc2S(=O)(=O)N1Cc1cn(CCC2OCCO2)nn1,/,2,/,-1,/,/
C[C@H]1[C@@H](NC(=O)C2CCC2)CC[C@@]23CCCN2C(=O)CCC[C@@H]13,/,-1,/,1,/,/
CSc1ccccc1NC(=O)c1cc2c(=O)n3ccccc3nc2s1,13,-8,6,-2,/,48*
Cc1cn([C@H]2C[C@H](O)[C@@H](CCC(=O)NCCCc3ccccc3)O2)c(=O)[nH]c1=O,/,1,-6,-2,/,-3
COc1cccc(C2=CC(c3ccc(N(C)C)cc3)n3nnnc3N2)c1 (configuration not stated),8,10,12,5,-2,14
Cc1[nH]nc(-c2ccc(O)c(C)c2O)c1Oc1ccccc1,-13,79*,3,0,3,-3
COCc1cc(N2CCN(C(=O)OC(C)(C)C)C[C@@H]2C)ccc1N1CC[C@H](O)C1,/,3,/,5,/,/
Cc1ccc(/C=N/NC(=S)NCCc2ccccc2)s1,-16,8,0,3,-4,42*
CC1CCC2(CCC(=O)N2CCCOC(=O)Nc2cccc(C(F)(F)F)c2)CC1 (configuration not stated),/,-1,/,1,/,/
C=C(C)CSc1nc2sc(C)c(C)c2c(=O)n1C,/,-1,/,1,/,/
CCN(CC(=O)NCc1cccs1)C(=O)/C=C/c1ccc(OC)c(OC)c1,-5,-2,9,1,/,23
C=CC[C@H](CC(=O)NCCO)C(=O)NC[C@@H](OC(=O)[C@@H](CC=C)CC(=O)OC(C)(C)C)c1ccccc1,2,-8,1,69*,/,-24
O=C1N(CCCO)CCC12CCC(c1ccccc1)CC2 (configuration not stated),/,1,/,2,/,/
COCCCNC(=S)N(CCO)Cc1cc2cc3c(cc2[nH]c1=O)OCCO3,3,1,7,0,/,32
Cc1cc(N2C(=O)C=CC2=O)c([N+](=O)[O-])cc1C,0,/,22*,/,5,8
CCCCN(CC)CCNC(=O)c1cc2c(=O)n(C)c3ccccc3c2n1C,-3,0,-12,0,6,37
O=C(Nc1c(-c2ccc(F)c(F)c2)nc2ncccn12)C1CC1,/,3,/,5,/,/
COc1ccc2ccc3c(c2c1)N=CC1(O3)N(C)c2ccccc2C1(C)C (configuration not stated),10,/,-10,/,4,43*
O=C(c1cccc(Br)c1)N1CCN(c2ccc(N3CCOCC3)nn2)CC1,13,0,-14,1,/,50*
